Reference: the supplement of paper PMC6555819

System: PPARg:RXRa DBDmut IVT, anti-RXR (DBD mutation: RXRa K156A/R161A, NR concentration 270 nM, RXRa partner concentration 90 nM)
Assay: PBM binding z-score (relative to random genomic background probes); higher = stronger binding; sequences stand for … in GC…GCGATTGACAGCGTAGAATGAAGG
Summary of the method: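 Custom Agilent 4×180K protein-binding microarrays carried double-stranded probes, each with a 34-nt variable region. These regions held direct-repeat seeds, single-nucleotide variants, half-site ablations and random human genomic background sequences. Ligand-free nuclear receptor dimers were incubated on the arrays for 1 h, antibodies against each partner (one per run) detected binding, and scanned fluorescence was regression-normalized. Binding z-scores take the random background probes as reference.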

Sequence | PBM binding z-score
ATTACAGGGTCATCGTAGGCCAGAGTACGCACAG | 2.45
ACTCGGAGGACAAAGGTCAGATCTACGCCAGTGA | 0.776
TTACCAAGGTGAGCTGAGGTCGCTGATCCAACTC | 1.38
CCTCGGAGGACAGAAGGTCTGAGCTGTCCGCTTT | 0.154
GCCTACGGGTCAAAGGTTATAGCATGAATAGAAT | 2.12
TAGCCTAGGTCAGTGGGCCAGTATAGTACGCATC | 2.3
CCTAGCAGGCCAATCTGGGGCACTCAAGGCTTGA | 3.51
GCTCGGAGGACCAGGTCAGAGCTTTGTCCGTAGA | -0.0233
GCTATTAGTTCAAAGGGCAACCGAATGATTCTCG | 0.957
ACAGACAGGTGGTGAAGGTAACTCAGGCTATCAT | -0.597
TCTAGTTGGTCAAAGTTCACACACTCGAAATGCG | 2.57
TCACCAAGGTGAGCTGAGGTCGTTGATCCAACTC | 1.73
CCTGCTAGGTCAATGGGCAGCTAAAGCAGCTCGC | 3.7
TCGAGTAGGTTAGTAGGGGCATTCAGCCAACATA | 2.98
TCGAGTAGGTTACCAATGGGGCATGCAGCTTTCT | 2.81
TCGTGTAGGTTACCAATGGGGCATTCAGCTTTCT | 3.06
TCAGACAGGTGAAGGTAACTGAGGTACGCAGTCG | 2.45
ATCTCTAGGTAAAGATAGTTCAGTGAATGCAAAT | 2.16
TCTAGTTGTTCACGGAGGTCACACACGACGGGTA | 1.73
TAGCCTAGCTCATGGGCCAGTATACCACGCGAAC | -1.04
CAAACTAGGTCCAAGGTCAAAGTCGAGCCAACCA | 2.64
ATCTCTAGGTAAGACTCAGTTTAGTGAAGAACGC | 2.06
